# Records with an inconclusive call do not appear. Entries that show only a call come without a potency. Calls of active or inactive are those of the source. Unless noted, the call rests on the fitted dose curve; in most records, active means well fitted curve in the direction sought with a large enough effect; inconclusive means small, poorly fitted or top-dose-only effect, or another doubt; inactive means no such curve, though single readings can be large; an effect the other way counts as inactive or inconclusive.
# Columns and labels:
# [1] = molecular target: Glutathione peroxidase 1 (Homo sapiens) (UniProt P07203); assay: Primary qHTS Assay for Inhibitors of Recombinant Selenoprotein Glutathione Peroxidase 1 (GPX1) (AID 1845191); further: nearly all actives have a fitted effect of over 65% in size; further: potency means the concentration at half of the fitted maximal effect
# Procedure, shortened: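 GR-coupled readout: NADPH consumption tracked by fluorescence, ex 340/em 450 nm, at t=0 and after 15 min at RT. Final mix 10 nM GPX1, 1 mM GSH, 0.5 mM CHP, 0.5 mM NADPH, 100 nM GR, 0.01% BSA, following 30 min enzyme–compound preincubation.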
# [2] = molecular target: Phospholipid hydroperoxide glutathione peroxidase GPX4 (Homo sapiens) (UniProt P36969); assay: Primary qHTS Assay for Inhibitors of Recombinant Selenoprotein Glutathione Peroxidase 4 (GPX4) (AID 1845192); further: nearly all actives have a fitted effect of over 65% in size; further: potency means the concentration at half of the fitted maximal effect; on activity change, negative = inhibition: series mostly up to about 50 µM
# Procedure, shortened: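 Steps: GPX4 plus compound, 30 min RT; add GR/GSH/NADPH master mix; start with cumene hydroperoxide; read 340/450 nm fluorescence at 0 and 15 min. Finals were 200 nM GPX4, 1 mM GSH, 0.5 mM CHP, 0.5 mM NADPH, 100 nM GR.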
# [3] = qHTS drug screen for cell cycle checkpoint inhibitors in PARPi-resistant BRCA-mutant ovarian cancer cell lines. (AID 1963452; calls by dose curve); details: PEO1/OlaR viability, CellTiter-Glo luminescence, 96 h, stronger effect = lower value
# Procedure, shortened: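 PEO1, PEO4 and PEO1/OlaR ovarian cancer cells, 600 per well, exposed 96 h at 37C to a dilution series. Viability read by CellTiter-Glo luminescence, normalized to DMSO and empty wells; activity summarized as Z-AUC.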
# [4] = molecular target: Luciferin 4-monooxygenase (Photinus pyralis) (UniProt P08659); assay: Primary firefly luciferase (FLuc) qHTS assay for identification of artifact compounds. (AID 1845220); details: outcome: dose series up to 54.1 µM; further: nearly all actives have a fitted effect of over 60% in size; on activity change, negative = inhibition: series mostly up to about 54 µM
# Procedure, shortened: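 Titrated compounds were incubated 15 min at RT, protected from light, with luciferin and ATP at 10 uM; reaction started with 10 nM FLuc, luminescence imaged at 5 min, and concentration-response fitted by Hill equation.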
# [5] = Primary fluorescence-based thiol-reactive (MSTI) qHTS assay for identification of artifact compounds. (AID 1845221);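 further: series mostly up to about 54 µM; thiol-reactive compounds lower the probe fluorescence signal; nearly all actives have a fitted effect of over 65% in size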
# Procedure, shortened: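 In PBS pH 7.4 with 2% DMSO, each compound met 4 uM MSTI for one hour at ambient temperature, shielded from light, before fluorescence detection.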
# [6] = Primary redox qHTS assay for identification of artifact compounds. (AID 1845223)
# Procedure, shortened: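 Redox-cycling detection via DTT (250 uM final) oxidation coupled to Amplex Red (25 uM)/HRP (250 mU/mL) in HBSS. 15 min preincubation plus 30 min after DTT, room temperature. Ex/Em 525/598 nm; 4-parameter Hill fit against DMSO and 10 uM DA3003.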
# [7] = measured here: PEO1 parental Z-AUC
# Glutathione peroxidase 1 (Homo sapiens), sequence (P07203 whole entry, looked up): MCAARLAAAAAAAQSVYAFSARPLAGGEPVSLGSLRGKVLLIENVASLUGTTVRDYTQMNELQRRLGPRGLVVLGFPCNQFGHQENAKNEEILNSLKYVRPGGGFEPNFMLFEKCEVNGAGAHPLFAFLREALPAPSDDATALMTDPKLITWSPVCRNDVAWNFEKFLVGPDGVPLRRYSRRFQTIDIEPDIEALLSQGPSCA
# Phospholipid hydroperoxide glutathione peroxidase GPX4 (Homo sapiens), sequence (P36969 whole entry, looked up): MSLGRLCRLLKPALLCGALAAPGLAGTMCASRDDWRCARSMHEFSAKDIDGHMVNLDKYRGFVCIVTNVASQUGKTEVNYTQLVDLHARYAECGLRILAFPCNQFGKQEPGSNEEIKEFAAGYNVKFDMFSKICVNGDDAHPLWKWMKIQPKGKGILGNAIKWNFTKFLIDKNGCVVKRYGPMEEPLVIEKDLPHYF
smiles,measurement,setting,value
O=C(O)CCC(=O)c1ccc(-c2ccccc2)cc1,Potency,[1],inactive
same,Potency,[2],inactive
CCCCC[C@H](O)/C=C/[C@@H]1[C@H]2C/C(=C/CCCC(=O)O)O[C@H]2C[C@H]1O,Potency,[1],inactive
same,Potency,[2],inactive
OCc1ccccc1,Potency,[1],inactive
same,Potency,[2],inactive
CCOC(=O)Oc1c(OC)cc(C(=O)O[C@@H]2C[C@@H]3CN4CCc5c([nH]c6cc(OC)ccc56)[C@H]4C[C@@H]3[C@H](C(=O)OC)[C@H]2OC)cc1OC,Potency,[1],inactive
same,Potency,[2],15.8 µM (active)
C/C=C/C=C/C(=O)O,Potency,[1],inactive
same,Potency,[2],inactive
CN(C)CCC=C1c2ccccc2C(C)(C)c2ccccc21,Potency,[1],inactive
same,Potency,[2],inactive
C=C[C@]1(C)C[C@@H](OC(=O)CSCCN(CC)CC)[C@]2(C)[C@H](C)CC[C@]3(CCC(=O)[C@H]32)[C@@H](C)[C@@H]1O,Potency,[1],inactive
same,Potency,[2],inactive
CCCCCc1ccc(C)cc1O,Potency,[1],inactive
same,Potency,[2],inactive
C[C@@](Cc1ccc(O)c(O)c1)(NN)C(=O)O,Potency,[1],inactive
same,Potency,[2],inactive
CCCCCCCCCCCCCCCCCC(=O)OCC(C)O (configuration not stated),Potency,[1],inactive
same,Potency,[2],inactive
CCN1C(=O)NC(c2ccccc2)C1=O (configuration not stated),Potency,[1],inactive
same,Potency,[2],inactive
CC(C)c1nc(N(C)S(C)(=O)=O)nc(-c2ccc(F)cc2)c1/C=C/C(O)CC(O)CC(=O)O (configuration not stated),Potency,[1],inactive
same,Potency,[2],inactive
CCCCCCCCCCCCCCCCCCCCCC(=O)Nc1ccn([C@@H]2O[C@H](CO)[C@@H](O)[C@@H]2O)c(=O)n1,Potency,[1],inactive
same,Potency,[2],inactive
NC[C@H]1O[C@H](O[C@H]2[C@H](O)[C@@H](O[C@H]3O[C@H](CO)[C@@H](O)[C@H](N)[C@H]3O)[C@H](N)C[C@@H]2N)[C@H](O)[C@@H](O)[C@@H]1O,outcome,[1],inactive [at 4.49 µM]
same,outcome,[2],inactive [at 4.52 µM]
NC(=O)c1ccc[n+]([C@@H]2O[C@H](COP(=O)([O-])OP(=O)(O)OC[C@H]3O[C@@H](n4cnc5c(N)ncnc54)[C@H](O)[C@@H]3O)[C@@H](O)[C@H]2O)c1,Potency,[1],inactive
same,Potency,[2],inactive
COc1ccc(/C=C/C(=O)OCCC(C)C)cc1,Potency,[1],inactive
same,Potency,[2],inactive
CC1=CC(=C(c2ccc(N)cc2)c2ccc(N)cc2)C=CC1=N,Potency,[1],inactive
same,Potency,[2],inactive
COc1ccc2c(c1)N(C[C@H](C)CN(C)C)c1ccccc1S2,Potency,[1],inactive
same,Potency,[2],inactive
CS(=O)(=O)OCC(O)C(O)COS(C)(=O)=O (configuration not stated),Potency,[1],inactive
same,Potency,[2],inactive
CCCOc1cc(N)ccc1C(=O)OCCN(CC)CC,Potency,[1],inactive
same,Potency,[2],inactive
Oc1cc(O)cc(O)c1,Potency,[1],inactive
same,Potency,[2],inactive
Cc1cc(-c2ccc(N=Nc3c(S(=O)(=O)O)cc4cc(S(=O)(=O)O)cc(N)c4c3O)c(C)c2)ccc1N=Nc1c(S(=O)(=O)O)cc2cc(S(=O)(=O)O)cc(N)c2c1O,Potency,[1],inactive
same,Potency,[2],inactive
O=C(OCc1ccccc1)c1cccnc1,Potency,[1],inactive
same,Potency,[2],inactive
Cc1ncc(C[n+]2csc(CCOP(=O)(O)OP(=O)(O)O)c2C)c(N)n1,"activity, negative = inhibition",[1],-4.18% [at 0.4 µM] (inactive)
same,"activity change, negative = inhibition",[2],-9.41% [at 0.409 µM] (inactive)
Nc1nc2c(c(=O)[nH]1)N(C=O)C(CNc1ccc(C(=O)N[C@@H](CCC(=O)O)C(=O)O)cc1)CN2 (some centres not stated),"activity, negative = inhibition",[1],-12.1% [at 0.4 µM] (inactive)
same,"activity change, negative = inhibition",[2],-4.6% [at 0.409 µM] (inactive)
NS(=O)(=O)c1cc2c(cc1Cl)NC(Cc1ccccc1)NS2(=O)=O (configuration not stated),Potency,[1],inactive
same,Potency,[2],inactive
NC(N)=NCC1COC2(CCCCC2)O1 (configuration not stated),Potency,[1],inactive
same,Potency,[2],inactive
O=P(O)(O)OP(=O)(O)O,Potency,[1],inactive
same,Potency,[2],inactive
CO/N=C(\C(=O)N[C@@H]1C(=O)N2C(C(=O)O)=C(C[N+]3(C)CCCC3)CS[C@H]12)c1csc(N)n1,Potency,[1],11.4 µM (active)
same,Potency,[2],17.8 µM (active)
FCOC(C(F)(F)F)C(F)(F)F,Potency,[1],inactive
same,Potency,[2],inactive
OCCCNc1ccccc1,Potency,[1],inactive
same,Potency,[2],inactive
CCCCCCCCCCCCCCCC(=O)OC[C@@H](O)[C@H]1OC[C@H](O)[C@H]1O,Potency,[1],inactive
same,Potency,[2],inactive
CC(C)(C)NCC(O)CSc1nc(-c2ccc(C(N)=O)s2)cs1 (configuration not stated),Potency,[1],22.7 µM (active)
same,Potency,[2],12.6 µM (active)
CN1C(=O)C[C@@H](C(=O)N[C@@H](Cc2cnc[nH]2)C(=O)N2CCC[C@H]2C(N)=O)NC1=O,Potency,[1],inactive
same,Potency,[2],inactive
Cc1c(C)c2c(c(C)c1OC(=O)CCC(=O)O)CC[C@@](C)(CCC[C@H](C)CCC[C@H](C)CCCC(C)C)O2,Potency,[1],inactive
same,Potency,[2],inactive
FC(F)OC(Cl)C(F)(F)F (configuration not stated),Potency,[1],inactive
same,Potency,[2],inactive
C=C1CC[C@H](O)CC1=C/C=C1\CCC[C@]2(C)[C@@H]([C@H](C)CCCC(C)(C)O)CC[C@@H]12,Potency,[1],inactive
same,Potency,[2],14.1 µM (active)
CCCCC(O)c1ccccc1 (configuration not stated),Potency,[1],inactive
same,Potency,[2],inactive
O=[N+]([O-])O[C@@H]1CO[C@H]2[C@@H]1OC[C@@H]2O,Potency,[1],inactive
same,Potency,[2],inactive
C[N@+]12CCCC[C@@H]1CCC(=C(c1cccs1)c1cccs1)C2,Potency,[1],inactive
same,Potency,[2],inactive
CO[C@@H]1[C@H](OC(=O)/C=C/C=C/C=C/C=C/C(=O)O)CC[C@]2(CO2)[C@H]1[C@@]1(C)O[C@@H]1CC=C(C)C,Potency,[1],inactive
same,Potency,[2],14.1 µM (active)
CNC(=O)[C@H](Cc1c[nH]c2ccccc12)NC(=O)[C@@H](CC(=O)NO)CC(C)C,Potency,[1],inactive
same,Potency,[2],inactive
same,Z-AUC,[3],0.599 (inactive)
same,Z-AUC,[3]; [7],0.54
same,Z-AUC,[3]; measured here: PEO4 Z-AUC,0.809
C[C@@H](O)[C@H]1C(=O)N2C(C(=O)[O-])=C(SC3Cn4cnc[n+]4C3)[C@H](C)[C@H]12 (some centres not stated),"activity, negative = inhibition",[1],-13.7% [at 9.52 µM] (inactive)
same,"activity change, negative = inhibition",[2],-27.3% [at 9.73 µM] (inactive)
CO[C@H]1C[C@@H]2CC[C@@H](C)[C@@](O)(O2)C(=O)C(=O)N2CCCC[C@H]2C(=O)O[C@H]([C@H](C)C[C@@H]2CC[C@@H](OC(=O)C(C)(CO)CO)[C@H](OC)C2)CC(=O)[C@H](C)/C=C(\C)[C@@H](O)[C@@H](OC)C(=O)[C@H](C)C[C@H](C)/C=C/C=C/C=C/1C,Potency,[1],inactive
same,Potency,[2],inactive
same,outcome,[4],inactive
same,outcome,[5],inactive
same,outcome,[6],inactive
same,Z-AUC,[3],-1.22 (inactive)
same,Z-AUC,[3]; [7],-1.04
same,Z-AUC,[3]; measured here: PEO4 Z-AUC,-0.64
COc1ccc(C[C@H](C)NC[C@@H](O)c2ccc(O)c(NC=O)c2)cc1,Potency,[1],inactive
same,Potency,[2],inactive
same,outcome,[4],inactive
same,outcome,[5],inactive
same,outcome,[6],inactive

# — PubChem BioAssay (NCATS)
